Most compounds without a hit are left out; they make up all but 13% or so of the library.
Marburg entry inh – inhibitors of Marburg virus binding or cell entry. Marburg virus pseudotyped entry inhibition, cell reporter. Potency, µM (series often up to 37.8 µM), actives largely listed as inhibitors. actives 1.8% (n = 300,000). AID 540276; calls by dose curve; tested in HEK293 cells
FMDV antiviral – foot and mouth disease virus antiviral activity; FMDV antiviral cell-based qHTS; Potency, µM (doses to about 57.9 µM), actives largely listed as inhibitors; actives 1.2% (n = 410,000); AID 1159524; calls by dose curve; tested in HEK293T cells; also: read-out not given here; nearly all actives have a fitted effect of over 45% in size
Lassa entry inh – blocks Lassa virus binding to or entry into cells | actives 1.2% (n = 300,000) | Potency, µM (doses to about 37.9 µM), hits mostly inhibitors | Lassa virus pseudotype entry inhibition, cell reporter; calls by dose curve; tested in HEK293 cells; also: nearly all actives have a fitted effect of over 50% in size
CHX counter – counter-screen for Shiga toxin inhibitors: cycloheximide protein synthesis inhibition; cell reporter, cycloheximide protein synthesis inhibition counterscreen; max response, %; actives 12% (n = 300,000); AID 2314; in the data active = max response mostly above about 13%, no sharp cut-off; inactive = mostly below about 14%; also: read at 38.3 µM for the half of the compounds with a filed dose
Shiga inhibitor – Shiga toxin inhibition; Vero cells, Shiga toxin protein synthesis inhibition reporter; inhibition, % at 38.7 µM; actives 9.2% (n = 290,000); AID 2315; in the data active = inhibition mostly above about 28%, no sharp cut-off; inactive = mostly below about 43%
HCV inh – blocks hepatitis C virus | actives 3.4% (n = 340,000) | Huh7.5.1 HCVcc-Cre infection, luciferase reporter, 44 h | Potency, µM (top dose mostly 41.8 µM), hits mostly inhibitors; active = well fitted inhibition curve with a large enough effect; inconclusive = small, poorly fitted or top-dose-only effect, or another doubt; inactive = no such curve, though single readings can be large or run the other way
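Luciferase read-out (15 sec integration) after a 15 min room-temperature substrate step quantifies HCVcc-Cre infection. Cells, 1,000 per well, had compound added 4 h post-plating, then virus at ~0.5 moi, and were cultured 44 h.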
A number is an active result; n = inactive; u = inconclusive; x = not tested or not shown; + = active, no number.

SMILES	Marburg entry inh	FMDV antiviral	Lassa entry inh	CHX counter	Shiga inhibitor	HCV inh
COc1ccc(-c2cc(C(=O)N3CCOCC3)no2)cc1	u	n	u	30	n	n
CCc1nc(N2CCN(S(=O)(=O)c3ccc(Br)cc3)CC2)c2c(C)c(C)sc2n1	n	x	n	x	x	13µM
Cc1cc(-c2ccc([N+](=O)[O-])cc2)nc2ccccc12	n	n	n	46.4	62.4	n
Cc1ccc(CNC(=O)COC(=O)c2cncc(Br)c2)cc1	n	n	n	n	n	n
Cc1ccc(NCc2ccccc2O)c(C)c1	u	n	n	19.8	48.0	n
O=C(CN(c1ccccc1)S(=O)(=O)c1ccccc1)NCCSc1nc2ccccc2s1	u	22.4µM	n	n	n	n
CC(=O)OCC(=O)C1CCC2C3CCC4=CC(=O)C=CC4(C)C3CCC12C (centres undefined)	n	n	n	x	x	n
CCn1cc(CNCc2cn[nH]c2-c2cc3ccccc3o2)cn1	u	n	n	n	n	u
Cc1ccnc(NC(=S)NC(=O)c2ccco2)c1	u	n	u	39.8	96.1	n
COC(=O)N/N=C(\CCC(=O)O)c1cccs1	n	n	n	15	n	n
O=C(Nc1ccc(Cl)cn1)C1CCN(c2ncnc3c2nc2n3CCCCC2)CC1	3.55µM	u	n	n	n	10µM
CCOc1ccc(-n2c(-c3ccc(OC)cc3)c[n+]3c2CCCCC3)cc1	u	u	u	n	n	7.9µM
CCc1ccc(/C=C2/SC(=S)N(CCC(=O)NCCCN3CCOCC3)C2=O)cc1	n	n	n	48.2	90.6	n
CCN(CC)c1ccc(C(=O)OCC(=O)Nc2ccccc2-c2ccccc2)cc1	u	18µM	u	n	n	8.9µM
O=C(/C=C/c1ccccc1)c1ccc2c3c(cccc13)CC2	u	n	u	29.8	73.6	u
COc1cc(-c2ccc3sc(-c4ccsc4)c(C#CCO)c3c2)cc(OC)c1OC	x	n	x	x	x	3.2µM
COC(=O)Nc1ccc(S(=O)(=O)N2CCCc3ccccc32)cc1	u	n	n	18.2	40.6	3.16µM
Cn1c(N/N=C/c2c[nH]c3ccccc23)nc2ccccc21	u	n	u	45	167	u
C#CCOc1ccc2c3c(c(=O)oc2c1)CCCC3	n	n	n	13.7	x	n
Cc1[nH]c2ccccc2c1/C=C/c1cc[n+](C)cc1	n	n	u	n	n	u
CCN(CC)S(=O)(=O)c1cc(OC)c(C)cc1C	n	n	n	n	n	n
CCOc1ccc(CC(=O)NCc2ccc3c(c2)CCN3C(=O)c2ccccc2)cc1OCC	x	n	u	x	x	x
Cc1ccc(OCC(=O)Nc2ccc(S(=O)(=O)N(C)C3CCN(C)CC3)cc2)c(C)c1	x	n	x	n	n	u
O=C1Nc2ccccc2C1=Nc1cccc([N+](=O)[O-])c1	x	n	x	n	26.7	n
O=C(NCCN1CCN(C(=O)c2cccc(Br)c2)CC1)C(=O)NCc1ccccc1	n	n	n	n	n	n
SMILES	Marburg entry inh	FMDV antiviral	Lassa entry inh	CHX counter	Shiga inhibitor	HCV inh
COc1ccc(CNc2ccc(C)cc2)cc1Br	n	n	n	23	43	u
CCOc1cccc(/C=C2\NC(=S)N(c3ccccc3)C2=O)c1O	x	n	x	42.0	55.3	n
CN(C)c1ccc(/C=N/NC(=O)CCC(=O)NCc2ccccc2)cc1	n	n	n	n	n	n
Cc1ccc(SCC(=O)OCC(=O)N(CCC#N)c2ccccc2)cc1C	n	n	n	x	x	n
C/C(CC(=O)Nc1ccc(N(C)C)cc1)=N\NC(=O)c1ccc(Cl)cc1	x	n	x	27	n	n
Cc1ccc2nc3ccc(N4CCN(C)CC4)nn3c(=O)c2c1	n	n	n	32.3	57.3	n
COc1ccc(CCNC(=O)C(=O)NCc2ccc(C(C)C)cc2)cc1OC	n	n	n	n	n	n
COc1ccccc1N(Cc1cc2ccc(C)cc2[nH]c1=O)C(C)=O	x	n	x	n	n	n
O=[N+]([O-])c1cc(C(F)(F)F)cc([N+](=O)[O-])c1N1CCN(S(=O)(=O)c2ccccc2)CC1	n	u	n	n	n	u
COc1cc(OC)c2c3c(c(C4CCCCC4)nc2c1)CCC3	x	n	x	x	x	n
CC1CCCN(c2cc3c(cc2[N+](=O)[O-])C(=O)N(c2ccccc2)C3=O)C1 (centres undefined)	n	n	u	n	n	n

Source: PubChem BioAssay (National Center for Advancing Translational Sciences (NCATS))
